Test results as given in PubChem BioAssay (NCI).
Where “and” joins values, the source holds several entries; their conditions need not be identical. Equal values may be shown once. Compounds without any hit were thinned out: in the full panel of roughly 79,000, 15% have a hit. A number with no mark means an inactive call. Calls of active or inactive are those of the source. No stated cut-off is given here; in the data, active means growth inhibition above about 70%; inactive means the rest.

Key:
[1] = NCI Yeast Anticancer Drug Screen. Data for the rad50 strain (AID 155);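 further: 0% = growth of vehicle-only cultures of the same strain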; conditions: S. cerevisiae rad50 strain growth inhibition, stronger effect = higher value; at 50.0 µM unless noted
Method in brief: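 Readout: growth inhibition relative to vehicle-treated cultures. Compound exposure was carried out in a genetically defined yeast strain deficient in DNA damage repair.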

[2] = NCI Yeast Anticancer Drug Screen. Data for the mec2-1 strain (AID 157); conditions: S. cerevisiae mec2-1 strain, stronger effect = higher value; at 50.0 µM unless noted
Method in brief: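 Strain: mec2-1 (DNA repair/cell cycle alteration). Compound exposure, then growth measured; inhibition expressed relative to vehicle.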

[3] = NCI Yeast Anticancer Drug Screen. Data for the sgs1 mgt1 strain (AID 161);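 further: 0% = growth of cultures given vehicle only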; conditions: S. cerevisiae sgs1 mgt1 strain, stronger effect = higher value; at 50.0 µM unless noted
Method in brief: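 Read-out: growth inhibition vs vehicle controls. Cells: mutant yeast strain deficient in DNA damage repair.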

[4] = NCI Yeast Anticancer Drug Screen. Data for the cln2 rad14 strain (AID 165);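 further: 0% = growth equal to vehicle treated cultures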; conditions: S. cerevisiae cln2 rad14 strain, stronger effect = higher value; at 50.0 µM unless noted
Method in brief: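 Compounds are applied to the cln2 rad14 yeast strain, and growth is then compared with that of vehicle-treated cultures to give inhibition.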

[5] = NCI Yeast Anticancer Drug Screen. Data for the bub3 strain (AID 167); conditions: S. cerevisiae bub3 mutant strain, stronger effect = higher value; at 50.0 µM unless noted
Method in brief: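 Readout: yeast growth inhibition, expressed relative to vehicle-only wells. The test organism is a mutant strain from a panel with lesions in DNA repair or checkpoint genes.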

[6] = NCI Yeast Anticancer Drug Screen. Data for the mlh1 rad18 strain (AID 175); conditions: S. cerevisiae mlh1 rad18 strain growth inhibition, stronger effect = higher value; at 50.0 µM unless noted
Method in brief: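 Read-out is yeast growth inhibition, calculated against vehicle-only controls. The compound was applied to a strain engineered with DNA damage repair alterations.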

Row | Structure (SMILES) | growth inhibition [1] | growth inhibition [2] | growth inhibition [3] | growth inhibition [4] | growth inhibition [5] | growth inhibition [6]
1 | Cc1cc2cc3c(=O)[nH]c(=O)[nH]c3nc2cc1C | -11.7% | 1.65% | -19% | -8.6% | -27.2% | -0.05%
2 | CCOC(=O)c1ccc(N(CCO)CCO)cc1 | 3.45% | 12.4% | 5.45% | -94.2% | 32.5% | 13.7%
3 | Clc1nc(-c2ccccc2)ns1 | 1.9% | -9.3% | -12.7% | 1.45% | -6.85% | -10.4%
4 | CC/C(CC(=O)CCC(=O)Nc1c(C)cccc1C)=N\NC(=O)NN | -19.4% | -22% | -4.15% | 24.6% | 3% | -8.5%
5 | CC(O)CNc1nc(N)[nH]c(=O)c1[N+](=O)[O-] (stereo not given) | 4.45% | 2.35% | 1.45% | -41.5% | -9.95% | -1.6%
6 | CC1=Nc2cc(Cl)c(Cl)cc2N(C)/C1=C/C1=C(Cl)C(=O)c2cc3c(Cl)ccc(Cl)c3cc2C1=O | -0.05% | 8.75% | 13.1% | 25.1% | -1.4% | 20.8%
7 | COC1/C=C/OC2(C)Oc3c(C)c(O)c4c(c3C2=O)C(=O)C([N+](=O)[O-])=C(NC(=O)C(C)=C/C=C\C(C)C(O)C(C)C(O)C(C)C(OC(C)=O)C1C)C4=O (stereo not given) | 21.7% | 10.4% | 29.4% | 19.6% | 24.4% | 29.6%
8 | O=C1C(c2ccccc2)=C(c2ccccc2)C1(Cl)Cl | -5.95% | -6.1% | 44.3% | 37.6% | 17.9% | 88.4% (active)
9 | COc1cc(C2CC(C)(Nc3ccccc3)Oc3cc4c(cc32)OCO4)cc(OC)c1OC (stereo not given) | -6.35% | -13.7% | -3.55% | 4.95% | 4.1% | -14.2%
10 | C=C1CC[C@](C)(O)[C@@]2(C)CC[C@H]3C(=C(C)C)C(=O)C[C@]3(C)C[C@H]12 | 12.1% | 5.45% | 10.2% | 18.5% | 1.7% | 23.8%
11 | CCCCCCCCCCCCN1CCCC(O)C1 (stereo not given) | 66.8% | 60.8% | 74.4% (active) | 56.4% | 70.6% (active) | 78.1% (active)
12 | CC(=O)Nc1cc(NC(C)=O)c2ccc(=O)[nH]c2c1O | -2.9% | -3.6% | -3.55% | -8.25% | 15.3% | 5.3%
13 | COc1cc2c(cc1OC)C(=O)c1nccc3ccc(OC)c(c13)O2 | -0.35% | 17.1% | 23.3% | 4.75% | 16.6% | 16.6%
14 | CC(=O)N1C=CC(=Cc2ccccc2)C=C1 | -0.15% | 5.55% | -30.6% | -1.25% | 12.8% | 3.95%
15 | CC(C)=CC(=O)CNC(N)=S | 36.1% | 17.9% | 16.4% | 10.7% | 0.25% | 23.9%
16 | O=C(O)CCCn1nnc2c(=O)[nH][nH]c(=O)c21 | 7.3% | 5.65% | 4.4% | -7.75% | -0.25% | 11.6%
17 | Cc1nn(C(C)C(=O)N(C)C)c(Br)c1Br (stereo not given) | 2.05% | 4.7% | 0.75% | -30.4% | -25.7% | 3.15%
18 | O=C1C=C(Nc2ccccc2)c2ccccc2C1=O | -1.15% and 24.4% | 16.4% and -8.6% | 11.4% and 25.4% | -14.5% and 19.9% | 33.9% and 14.1% | 15.2% and 12.2%
19 | Nc1nc(=S)[nH]c(=S)[nH]1 | 22.9% | 19.4% | 10.9% | 2.7% | 17.2% | -4.45%
20 | COC(=O)/C=C(/Sc1nc(Cl)c(Cl)nc1N)C(=O)OC (tested in a mixture with another compound) | -15.1% | -6.25% | 10.7% | -4.3% | -29.5% | -24.6%

Row | Structure (SMILES) | growth inhibition [1] | growth inhibition [2] | growth inhibition [3] | growth inhibition [4] | growth inhibition [5] | growth inhibition [6]
21 | CC1=NC(=Cc2cc(Br)cc(Br)c2)C(=O)N1n1c(-c2ccccc2)nc2ccccc2c1=O | -13.2% | -15.8% | -1.65% | 0.95% | -24.7% | 2.7%
22 | COc1ccccc1C(O)C(C)C (stereo not given) | -17.6% | -11.3% | 3.9% | -15.8% | -5.25% | -24.1%
23 | CCOC(=O)C(NC(C)=O)(Nc1ccc(S(N)(=O)=O)cc1)C(F)(F)F (stereo not given) | -16.2% | 1.55% | 3.95% | 27.6% | 7.7% | -28.9%
24 | COCNC(=S)c1ccc(C(N)=O)nc1C(=O)NC(C)(C)C | 15.8% | 0.4% | 5.6% | -3.3% | -5.8% | 30.6%
25 | O=C1Cc2c(-c3ccc(Cl)cc3)cc(-c3ccccc3)nc2-c2ccccc2N1 | -16.9% | -17.8% | -10.9% | 4.95% | -11.2% | -52%
26 | COP(=O)(OC)/C(=C/c1cn(C(C)=O)c2ccccc12)NC(C)=O | -21% | -49.9% | -13.1% | 13.1% | 15.4% | -8.25%
27 | COC(=O)CCC1(C)C2CCC1(C)/C(=N/O)C2 (stereo not given) | -10.2% | 3.15% | 2.35% | 0.45% | -21.1% | 6.7%
28 | O=C(Oc1cc2c(cc1Br)OCO2)c1cccc2ccccc12 | 0.85% | -30.3% | 9.8% | -48.7% | 6.95% | -27.2%
29 | CCC(NN)C(=O)O (stereo not given) | 5.45% | -14.1% | -33.6% | -26% | -9.5% | -5.35%
30 | Nc1nc(N)c2ncn(Cc3ccccc3)c2n1 | -41.2% | -34.4% | -9.95% | -14.1% | -16.1% | -13.9%
31 | CC1CCC(C(C)C)C(NNC(N)=O)C1 (stereo not given) | 39.5% and 9.65% | 12.7% and 3.8% | 5% and 6.8% | 14.3% and 3.4% | 45% and -0.95% | 15.9% and 9.6%
32 | COC(=O)[C@@H]1Cc2cc(O)c(O)cc2C2(CCN(C)CC2)O1 | -21.5% | -22.8% | -17.6% | -12.2% | -10.7% | -29.1%
33 | CC(=O)OC(C#N)c1ccco1 (stereo not given) | -11.4% | -49.1% | -25.2% | 5.8% | -38.2% | -7.85%
34 | N#CCCCCCOCCOCCOCCOCCOCCCCCC#N | 12.8% | 12.9% | -10.2% | 12.7% | -1.75% | 18.6%
35 | N/N=C1/CCN2CCCc3cccc1c32 | 11.2% | 2.75% | 1.25% | -27.4% | -19.4% | 10.1%
36 | COc1nc2nccnc2c(=O)n1C | -18.2% | -4.65% | -16.5% | 14.4% | -7.55% | -3.3%
37 | COc1ccc(Cl)c2c(=O)c3ccccc3[nH]c12 | -3.45% | 7.65% | 2.5% | -35.1% | -12.3% | 12.8%
38 | CC(C)N=C(N)N=C(N)N | 30.9% | 13.5% | 3.85% | 3.9% | 30.2% | -3.2%
39 | COc1ccc(C2S/C(=C\c3ccc([N+](=O)[O-])cc3)C(=O)N2NC(=O)Cc2ccccc2)cc1 (stereo not given) | 17.9% | -7.95% | 2.9% | -23.8% | 11.4% | 8.65%
40 | COc1cc(CCC(NC(C)=O)c2cccc(O)c(=O)c2)cc(OC)c1OC (stereo not given) | -10.2% | -4.6% | 17.2% | -33.5% | -3.35% | 8.1%
